These results are taken from PubChem BioAssay AID1745848 (National Center for Advancing Translational Sciences (NCATS), 2022).

Molecules are shown by their SMILES. Hit rate of the full screen: of about 2,100 compounds, about 940 (45%) were called active. Not shown: some 48% with an inconclusive outcome. Calls come from the whole dose curve; as a rule, active = well fitted inhibition curve with a large enough effect; inconclusive = small, poorly fitted or top-dose-only effect; inactive = no such curve, though single readings can be large or run the other way. The set was probably picked from earlier hits. This is one part of the list.
Potency is the fitted concentration of half-maximal effect.

The nature of the test: Confirmatory qHTS for Inhibitors of ATXN expression.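 For activity change, negative = inhibition: 0% = DMSO vehicle wells and -100% = medium-only wells without cells.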 Note: nearly all actives have a fitted effect of over 65% in size. The note with it: ATXN2-luciferase reporter cells, luminescence, 24 h; series mostly up to 11.5 µM; activity change, negative = inhibition: at the top concentration. From the text:
PI: Daniel Scoles Ph.D. University of Utah School of Medicine, Salt Lake City, Utah MLPCN Grant: NS073009 Spinocerebellar ataxia type 2 (SCA2) is a multisystem neurodegenerative disease caused by a dominantly acting mutation leading to expansion of a polyQ domain in the ataxin-2 protein (ATXN2). SCA2 patients develop progressive ataxia and later lose function in other neuronal systems. Prominent parkinsonian signs develop in some patients. Like many neurodegenerative disorders, no symptomatic or disease-modifying treatments are known. The primary objective of the proposed research is to identify compounds inhibiting ATXN2 expression and to test them for efficacy in SCA2 mouse models. We have developed a cell-based assay paired with an in vivo mouse model using identical luciferase expression constructs. This approach takes advantage of an ATXN2-luciferase transgene, with the luciferase gene flanked by the upstream and downstream portions of the ATXN2 gene. Here we describe a 5-7 dose quantitative high thoroughput screen (qHTS) for compounds lowering ATXN2 expression. We screened the NIH Molecular Libraries Small Molecule Repository (MLSMR) and NCGC's mechanistically annotated (MIPE) and drug repurposing (NPC) collections of compounds for lowering expression of an ATXN2-luciferase reporter in HEK-293 cells. The assay is a multiplexed cell viability assay to ensure target reduction in the absence of cytotoxicity. Secondary qHTS assays included a CMV-luciferase reporter expressed in HEK-293 cells as well as a biochemical assay using recombinant luciferase to detect inhibitors of the reporter enzyme. Compounds that inhibit ATXN2 expression but is not cytotoxic were selected for confirmatory and secondary screens.
PROTOCOL TABLE (as described by Inglese J, Shamu CE and Guy RK. 2007) SEQUENCE No. (e.g., 1, 2, 3, etc.); PARAMETER (e.g., Cells, Incubation, Reagent, etc.); VALUE; DESCRIPTION. 1; Cells; 4 uL; white, solid bottom, 1536-well Greiner assay plate. 2; Incubation; 2 hr; 37 degree C in 5% humidified CO2. 3; Compounds; 23 nL; Kalypsis pintool (Wako USA) equipped with a 1536-well pin head. 4; Incubation; 24 hr; 37 degree C in 5% humidified CO2. 5; Reagent; 1 uL; Gly-Phe-7-Amino-4-trifluoromethylcoumarin. 6; Incubation; 30 min; 37 degree C in 5% humidified CO2. 7; Detection; Fluorescence; ViewLux plate reader (PerkinElmer). 8; Reagent; 3 uL; SteadyGlo luciferase solution (Promega). 9; Incubation; 5 min; room temperature. 10; Detection; Luminescence; ViewLux plate reader (PerkinElmer). NOTES (numbers refer to Sequence numbers above) 1. […] expressing ATXN2-luciferase reporter were suspended in phenol-red free DMEM and dispensed in assay plates using a Multidrop Combi dispenser (Thermo Fisher Scientific). Wells containing medium only were plated on each plate, and values were used to normalize (100% inhibition) in the luciferase and CellTiter-Fluor assays. 2. Assay plates were incubated. Evaporation was prevented by covering assay plates with metal lids containing holes to allow gas diffusion. 3. Compounds were added in a dose response manner with the final concentrations of 57, 11.4, 2.28, 0.46, 0.091, 0.018, 0.0037 uM. Vehicle-only plates, with DMSO being pin-transferred to columns 5-48, were inserted uniformly at the beginning and the end of each library to monitor and record any shifts in assay performance. 5. 125 uM Gly-Phe-7-Amino-4-trifluoromethylcoumarin (MP Biomedicals) working concentration was used at a final concentration of 25 uM. 7. To assess cell viability; the assay plates were read using the ViewLux high-throughput CCD imager (PerkinElmer), wherein single end-point fluorescence measurement was acquired (excitation 405/10; emission 540/25 nm). 8. Detection reagent SteadyGlo Luciferase (Promega) was added to the assay plate. 10. Luminescence is then measured on the ViewLux imager equipped with a clear emission filter using a 2 sec exposure. […]
(In general: In qHTS, concentration-response curves come from the screen itself.)
Take `CSc1ncnc2c1ncn2CC(=O)C1CCC2C3CCC4=CC(=O)CCC4(C)C3CCC12C` (stereo not given): the Potency is 11.2 µM (active). Regarding `Cn1c(=O)c2c(nc(SCCN3CCOCC3)n2Cc2cccc3ccccc23)n(C)c1=O`, the “activity change, negative = inhibition” value was -12.7% (inactive). The same measure, in the same setting: under `COc1ccc([C@@]2(C(C)C)ON(c3ccccc3C(F)(F)F)C2=O)cc1` stands -15.7% (inactive). With `O=C1c2cccc3c([N+](=O)[O-])ccc(c23)C(=O)N1c1ccccn1`, the Potency was 3.98 µM (active). Consider `O=C(Nc1nc(-c2ccccc2)cs1)c1ccccc1NS(=O)(=O)c1ccc(F)cc1`, for which the Potency was 2 µM (active). For the molecule `Cc1c(OCC(=O)NC2CC(C)(C)NC(C)(C)C2)ccc2c1oc(=O)c1ccccc12`, the Potency was 2.82 µM (active).

Turning to `CC(=O)NC(c1ccc(C(C)C)cc1)c1ccc2cccnc2c1O` (stereo not given), the Potency was 0.631 µM (active). For the molecule `COc1ccc(O)c(/C=N/NC(=O)c2ccc(CSc3nc(C)cc(C)n3)cc2)c1`, the Potency was 2.82 µM (active). As to `O=C1C=C(Nc2ccccc2O)c2ccccc2C1=O`, the Potency was 12.6 µM (active). Still for that read-out and setting: under `CC(Oc1ccc(F)cc1)C(=O)Nc1nc(-c2ccccn2)cs1` (stereo not given) stands 2.24 µM (active); under `COc1cccc(/C=N/NC(=O)Cn2nc(C)c([N+](=O)[O-])c2C)c1O`, 14.1 µM (active). In the case of `Cc1cc(C2=NNC(=NC3CC3)SC2)c(C)n1-c1ccccc1F`, the Potency is 0.126 µM (active). The same measure, in the same setting: under `O=C(CCC(=O)Nc1cc(C(F)(F)F)ccc1Cl)N/N=C\c1cc([N+](=O)[O-])ccc1O` stands 3.16 µM (active); under `COc1ccc2[nH]c3c(N4CCC(O)(c5cccc(C(F)(F)F)c5)CC4)ncnc3c2c1`, 2.82 µM (active); under `CN(C)CCNc1cccc2sc3ccc(O)cc3c(=O)c12`, 28.2 µM (active).

Turning to `COc1cccc(NC(=O)/C=C/c2ccc(S(=O)(=O)N3CCOCC3)cc2)c1`, the “activity change, negative = inhibition” value is -14.6% [at 57.5 µM] (inactive). As for `COc1ccc(CC(N)c2csc(Nc3ccc(C(=O)c4ccccc4)cc3)n2)cc1` (stereo not given), the “activity change, negative = inhibition” value is -34.6% (inactive).

`Cc1ccccc1N=Nc1ccc(O)c2ncccc12`: the Potency is 1.41 µM (active).

`CCCc1nc(NC2CCCCC2)c(C#N)c2c1COC(C)(C)C2`: the “activity change, negative = inhibition” value is 4.81% (inactive). In the case of `O=C(CP(=O)(c1ccccc1)c1ccccc1)N/N=C/c1cc(Br)cc(Br)c1O`, the Potency was 1.58 µM (active). Still for that read-out and setting: under `CCN(CC)S(=O)(=O)c1ccc(N/N=C/c2cc(OC)ccc2O)nc1` stands 0.794 µM (active); under `O=C(Nc1nccs1)c1cccc(N2C(=O)c3cccc4c([N+](=O)[O-])ccc(c34)C2=O)c1`, 20 µM (active). Same read-out and setting: under `COc1ccccc1N1CCN(Cc2cc(Br)c(O)c3ncccc23)CC1` stands 3.55 µM (active). The same measure, in the same setting: under `COc1ccc2nc(C)cc(NCc3ccc(F)cc3)c2c1` stands 3.98 µM (active); under `COc1ccc(OC)c(C(=O)/C=C/c2ccccc2C(F)(F)F)c1`, 3.16 µM (active). Consider `ClC(Cl)(Cl)c1nc2ccccc2n2nncc12`, for which the Potency is 2.82 µM (active).

With `CCOC(=O)N1CCN(c2ncnc3c2[nH]c2ccc(F)cc23)CC1`, the Potency was 8.91 µM (active). On the same count and under the same terms, under `COc1ccc(O)c(/C=N/NC(=O)c2ccc(OCc3cccc(Br)c3)cc2)c1` stands 0.891 µM (active); under `O=C(CCc1ccccc1)NC(c1cccs1)c1cc(Cl)c2cccnc2c1O` (stereo not given), 2.24 µM (active).

As for `CCC1=C(CC2NCCc3ccccc32)CC2c3cc(OC)c(OC)cc3CCN2C1` (stereo not given), the Potency is 8.91 µM (active). Still for that read-out and setting: under `COc1cc2ccnc(Cc3cccc(OC)c3OC)c2cc1OC` stands 1 µM (active); under `CCN1CCN(CCCNC(=O)c2ccc(/C=C3/Sc4ccccc4N(Cc4ccccc4F)C3=O)cc2)CC1`, 28.2 µM (active); under `CC(C)(C)c1ccc(Oc2ccc(N)cc2)cc1`, 2.24 µM (active). Still for that read-out and setting: under `CC(C)C1Cc2c(sc3[nH]c(=S)n(Cc4ccccc4)c(=O)c23)CO1` (stereo not given) stands 12.6 µM (active); under `COc1ccc(CNCCC(c2ccc(OC(C)C)cc2)c2ccccc2OC)cc1` (stereo not given), 3.16 µM (active); under `Nc1nc(N)c2cc(Sc3ccc4ccccc4c3)ccc2n1`, 28.2 µM (active). On the same count and under the same terms, under `Oc1c(C(c2ccccn2)N2CCC(Cc3ccccc3)CC2)cc(Cl)c2cccnc12` (stereo not given) stands 28.2 µM (active); under `CCc1ccc(-c2nc(CS(=O)CC(=O)NCc3ccco3)c(C)o2)cc1` (stereo not given), 0.398 µM (active); under `CN(C)CCNCCCNc1c2ccccc2nc2cccc([N+](=O)[O-])c12`, 0.0891 µM (active). Regarding `Cc1ccc(S(=O)(=O)Nc2cccc3cccnc23)cc1`, the Potency was 8.91 µM (active). Take `C=CS(=O)(=O)c1c2cc(OC)ccc2nc2ccc(OC)cc12`: the Potency was 28.2 µM (active).

With `O=C(Nc1ccccc1Cl)N1CCCN(c2nc(-c3ccccc3)ns2)CC1`, the Potency is 15.8 µM (active). Still for that read-out and setting: under `COc1cccc(C=NNC(=O)c2ccncc2)c1O` stands 15.8 µM (active); under `O=C(Nc1ccc(N2CCN(C(=O)c3ccccc3)CC2)c(Cl)c1)c1ccc(Br)o1`, 2.51 µM (active); under `Cc1ccccc1NC(=O)CSc1n[nH]c(-c2ccccn2)n1`, 14.1 µM (active).
